The entries come from a sample that favours the strongest signals as a whole.
Key:
Assay in all cases: glycan array binding signal (z-score within array); higher = stronger binding
Settings in all cases: glycan notation: IUPAC condensed, linker removed
[1] = target: Fuc(a1-2)Gal(b1-3)GlcNAc(b1-2)Man(a1-3)[Fuc(a1-2)Gal(b1-3)GlcNAc(b1-2)Man(a1-6)]Man(b1-4)GlcNAc(b1-4)GlcNAc
Method in brief: (§1)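 Glycan array binding is given as a within-array Z-score, which can be read as non-binding when negative. The arrays, 3228 of them, came from the Consortium for Functional Glycomics database and were retained only where the protein sequence was available. Z-scores were averaged across arrays of the same protein sequence at different concentrations or buffers and across linkers.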

[2] = target: Fuc(a1-2)Gal(b1-3)[Fuc(a1-4)]GlcNAc(b1-2)Man(a1-3)[Fuc(a1-2)Gal(b1-3)[Fuc(a1-4)]GlcNAc(b1-2)Man(a1-3)]Man(b1-4)GlcNAc(b1-4)GlcNAc
Method in brief: as §1

[3] = target: Fuc(a1-2)Gal(b1-4)GlcNAc(b1-3)Gal(b1-4)GlcNAc(b1-2)Man(a1-3)[Fuc(a1-2)Gal(b1-4)GlcNAc(b1-3)Gal(b1-4)GlcNAc(b1-2)Man(a1-6)]Man(b1-4)GlcNAc(b1-4)GlcNAc
Method in brief: as §1

[4] = target: Fuc(a1-2)Gal(b1-4)GlcNAc(b1-3)GalNAc
Method in brief: as §1

[5] = target: Fuc(a1-2)Gal6S(b1-3)GlcNAc6S
Method in brief: as §1

Fuc(a1-2)[Gal(a1-3)]Gal = target: Fuc(a1-2)[Gal(a1-3)]Gal
Method in brief: as §1

[6] = target: Fuc(a1-2)[Gal(a1-3)]Gal(b1-3)GlcNAc(b1-2)Man(a1-3)[Fuc(a1-2)[Gal(a1-3)]Gal(b1-3)GlcNAc(b1-2)Man(a1-6)]Man(b1-4)GlcNAc(b1-4)GlcNAc
Method in brief: as §1

[7] = target: Fuc(a1-3)[Gal(b1-4)]GlcNAc(b1-3)Gal(b1-4)[Fuc(a1-3)]GlcNAc
Method in brief: as §1

[8] = target: Fuc(a1-3)[GalNAc(b1-4)]GlcNAc6S
Method in brief: as §1

Gal(a1-4)Gal(b1-4)GlcNAc = target: Gal(a1-4)Gal(b1-4)GlcNAc
Method in brief: as §1

[9] = target: Gal(b1-3)GlcNAc(b1-2)[Gal(b1-3)GlcNAc(b1-6)]Man(a1-6)[Gal(b1-3)GlcNAc(b1-2)Man(a1-3)]Man(b1-4)GlcNAc(b1-4)GlcNAc
Method in brief: as §1

[10] = target: Gal(b1-3)GlcNAc(b1-3)Gal(b1-3)GlcNAc
Method in brief: as §1

[11] = target: Gal(b1-3)GlcNAc(b1-3)Gal(b1-4)Glc
Method in brief: as §1

[12] = target: Gal(b1-3)[GlcNAc(b1-6)]GalNAc
Method in brief: as §1

[13] = target: Gal(b1-4)GlcNAc(b1-2)Man(a1-3)[Gal(b1-4)GlcNAc(b1-2)Man(a1-6)]Man(b1-4)GlcNAc(b1-4)GlcNAc
Method in brief: as §1

[14] = target: Gal(b1-4)GlcNAc(b1-2)Man(a1-3)[Gal(b1-4)GlcNAc(b1-2)Man(a1-6)][GlcNAc(b1-4)]Man(b1-4)GlcNAc(b1-4)[Fuc(a1-6)]GlcNAc
Method in brief: as §1

[15] = target: Gal(b1-4)GlcNAc(b1-3)Gal(b1-3)GalNAc
Method in brief: as §1

[16] = target: Gal(b1-4)GlcNAc(b1-3)Gal(b1-4)GlcNAc(b1-3)Gal(b1-4)GlcNAc(b1-3)Gal(b1-4)GlcNAc(b1-2)Man(a1-3)[Gal(b1-4)GlcNAc(b1-3)Gal(b1-4)GlcNAc(b1-3)Gal(b1-4)GlcNAc(b1-3)Gal(b1-4)GlcNAc(b1-2)Man(a1-6)]Man(b1-4)GlcNAc(b1-4)GlcNAc
Method in brief: as §1

[17] = target: Gal(b1-4)GlcNAc(b1-3)Gal(b1-4)GlcNAc(b1-3)Gal(b1-4)GlcNAc(b1-3)Gal(b1-4)GlcNAc(b1-2)Man(a1-3)[Gal(b1-4)GlcNAc(b1-3)Gal(b1-4)GlcNAc(b1-3)Gal(b1-4)GlcNAc(b1-3)Gal(b1-4)GlcNAc(b1-2)Man(a1-6)]Man(b1-4)GlcNAc(b1-4)[Fuc(a1-6)]GlcNAc
Method in brief: as §1

[18] = target: Gal(b1-4)GlcNAc(b1-3)Gal(b1-4)GlcNAc(b1-3)Gal(b1-4)GlcNAc(b1-3)Gal(b1-4)GlcNAc(b1-3)Gal(b1-4)GlcNAc(b1-2)Man(a1-3)[Gal(b1-4)GlcNAc(b1-3)Gal(b1-4)GlcNAc(b1-3)Gal(b1-4)GlcNAc(b1-3)Gal(b1-4)GlcNAc(b1-3)Gal(b1-4)GlcNAc(b1-2)Man(a1-6)]Man(b1-4)GlcNAc(b1-4)[Fuc(a1-6)]GlcNAc
Method in brief: as §1

[19] = target: Gal(b1-4)GlcNAc(b1-3)[Fuc(a1-3)GlcNAc(b1-6)]Gal(b1-4)Glc
Method in brief: as §1

[20] = target: Gal(b1-4)GlcNAc(b1-3)[Gal(b1-4)GlcNAc(b1-6)]Gal(b1-4)GlcNAc
Method in brief: as §1

Gal(b1-4)GlcNAc6P = target: Gal(b1-4)GlcNAc6P
Method in brief: as §1

Gal3S(b1-4)Glc6S = target: Gal3S(b1-4)Glc6S
Method in brief: as §1

[21] = target: Gal3S(b1-4)[Fuc(a1-3)]GlcNAc6S
Method in brief: as §1

GalNAc(b1-3)GlcNAc = target: GalNAc(b1-3)GlcNAc
Method in brief: as §1

[22] = target: GalNAc3S(b1-4)[Fuc(a1-3)]GlcNAc
Method in brief: as §1

[23] = target: GlcA3S(b1-3)Gal(b1-4)GlcNAc(b1-3)Gal(b1-4)Glc
Method in brief: as §1

[24] = target: GlcNAc(b1-3)Gal(b1-4)GlcNAc(b1-2)[GlcNAc(b1-3)Gal(b1-4)GlcNAc(b1-6)]Man(a1-6)[GlcNAc(b1-3)Gal(b1-4)GlcNAc(b1-2)Man(a1-3)]Man(b1-4)GlcNAc(b1-4)GlcNAc
Method in brief: as §1

[25] = target: GlcNAc(b1-3)Gal(b1-4)GlcNAc(b1-6)[Gal(b1-3)]GalNAc
Method in brief: as §1

Man(a1-3)[Man(a1-6)]Man = target: Man(a1-3)[Man(a1-6)]Man
Method in brief: as §1

[26] = target: Neu5Ac(a2-3)Gal(b1-3)GlcNAc(b1-6)GalNAc
Method in brief: as §1

[27] = target: Neu5Ac(a2-3)Gal(b1-4)GlcNAc(b1-6)GalNAc
Method in brief: as §1

[28] = target: Neu5Ac(a2-6)Gal(b1-4)GlcNAc(b1-2)Man(a1-3)[Man(a1-6)]Man(b1-4)GlcNAc(b1-4)GlcNAc
Method in brief: as §1

[29] = target: Neu5Ac(a2-6)Gal(b1-4)GlcNAc(b1-2)Man(a1-3)[Neu5Ac(a2-6)Gal(b1-4)GlcNAc(b1-2)Man(a1-6)]Man(b1-4)GlcNAc(b1-4)GlcNAc
Method in brief: as §1

[30] = target: Neu5Ac(a2-6)Gal(b1-4)GlcNAc(b1-3)Gal(b1-3)GlcNAc
Method in brief: as §1

[31] = target: Neu5Ac(a2-6)Gal(b1-4)GlcNAc(b1-3)Gal(b1-4)GlcNAc
Method in brief: as §1

Neu5Ac(a2-6)GalNAc = target: Neu5Ac(a2-6)GalNAc
Method in brief: as §1

Neu5Gc(a2-6)GalNAc = target: Neu5Gc(a2-6)GalNAc
Method in brief: as §1

B1: Clec18C (Homo sapiens) (protein)
chain: MLHPETSPGRGHLLAVLLALLGTAWAEVWPPQLQEQAPMAGALNRKESFLLLSLHNRLRSWVQPPAADMRRLDWSDSLAQLAQARAALCGTPTPSLASGLWRTLQVGWNMQLLPAGLVSFVEVVSLWFAEGQRYSHAAGECARNATCTHYTQLVWATSSQLGCGRHLCSAGQAAIEAFVCAYSPRGNWEVNGKTIVPYKKGAWCSLCTASVSGCFKAWDHAGGLCEVPRNPCRMSCQNHGRLNISTCHCHCPPGYTGRYCQVRCSLQCVHGRLREEECSCVCDIGYGGAQCATKVHFPFHTCDLRIDGDCFMVSSEADTYYRARMKCQRKGGVLAQIKSQKVQDILAFYLGRLETTNEVIDSDFETRNFWIGLTYKTAKDSFRWATGEHQAFTSFAFGQPDNHGFGNCVELQASAAFNWNNQRCKTRNRYICQFAQEHISRWGPGS
[1]
  glycan array binding signal (z-score): 3.46
[2]
  glycan array binding signal (z-score): 0.055
[3]
  glycan array binding signal (z-score): 0.124
[4]
  glycan array binding signal (z-score): 3.79
[5]
  glycan array binding signal (z-score): -0.032
Fuc(a1-2)[Gal(a1-3)]Gal
  glycan array binding signal (z-score): -0.382
[6]
  glycan array binding signal (z-score): -0.479
[7]
  glycan array binding signal (z-score): -0.261
[8]
  glycan array binding signal (z-score): 0.313
Gal(a1-4)Gal(b1-4)GlcNAc
  glycan array binding signal (z-score): 1.24
[9]
  glycan array binding signal (z-score): -0.547
[10]
  glycan array binding signal (z-score): -0.443
[11]
  glycan array binding signal (z-score): -0.457
[12]
  glycan array binding signal (z-score): 4.42
[13]
  glycan array binding signal (z-score): 5.03
[14]
  glycan array binding signal (z-score): 1.07
[15]
  glycan array binding signal (z-score): 5.75
[16]
  glycan array binding signal (z-score): 1.91
[17]
  glycan array binding signal (z-score): -0.276
[18]
  glycan array binding signal (z-score): 3.34
[19]
  glycan array binding signal (z-score): -0.356
[20]
  glycan array binding signal (z-score): 7.63
Gal(b1-4)GlcNAc6P
  glycan array binding signal (z-score): 5.02
Gal3S(b1-4)Glc6S
  glycan array binding signal (z-score): -0.387
[21]
  glycan array binding signal (z-score): -0.116
GalNAc(b1-3)GlcNAc
  glycan array binding signal (z-score): 3.98
[22]
  glycan array binding signal (z-score): -0.342
[23]
  glycan array binding signal (z-score): -0.395
[24]
  glycan array binding signal (z-score): -0.368
[25]
  glycan array binding signal (z-score): -0.398
Man(a1-3)[Man(a1-6)]Man
  glycan array binding signal (z-score): -0.507
[26]
  glycan array binding signal (z-score): -0.247
[27]
  glycan array binding signal (z-score): 3.92
[28]
  glycan array binding signal (z-score): -0.24
[29]
  glycan array binding signal (z-score): 0.183
[30]
  glycan array binding signal (z-score): 0.131
[31]
  glycan array binding signal (z-score): 3.16
Neu5Ac(a2-6)GalNAc
  glycan array binding signal (z-score): 5.42
Neu5Gc(a2-6)GalNAc
  glycan array binding signal (z-score): -0.265
